Screens as filed in PubChem.
D2 PAM-1 = human D2 receptor positive allosteric modulation; P14416; DiscoveRx D2 beta-arrestin cells, luminescence, 90 min; 100% = 57 uM dopamine signal; potentiation, % (no concentration beside the values); 360,000 compounds, 0.23% hits; AID 624464; in the data active means potentiation above about 50%; inconclusive means mostly about 30% to 49%
Target sequence (P14416 whole entry, looked up): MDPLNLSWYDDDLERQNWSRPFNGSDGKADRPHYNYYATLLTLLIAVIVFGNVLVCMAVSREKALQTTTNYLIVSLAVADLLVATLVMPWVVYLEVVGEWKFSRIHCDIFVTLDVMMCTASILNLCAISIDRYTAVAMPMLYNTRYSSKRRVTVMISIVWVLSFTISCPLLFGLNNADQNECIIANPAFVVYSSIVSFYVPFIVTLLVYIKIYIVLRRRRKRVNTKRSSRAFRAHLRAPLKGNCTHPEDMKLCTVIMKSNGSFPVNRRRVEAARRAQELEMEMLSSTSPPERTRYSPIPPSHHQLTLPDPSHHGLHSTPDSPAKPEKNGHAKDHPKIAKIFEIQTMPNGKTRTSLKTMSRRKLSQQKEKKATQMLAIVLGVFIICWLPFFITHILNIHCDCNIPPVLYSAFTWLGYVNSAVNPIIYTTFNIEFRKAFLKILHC
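PathHunter beta-arrestin assay in DiscoveRx D2 cells. Compounds were added with an EC20 of dopamine (50 nM final) for 90 min at 37 deg C. Luminescence was read 1 h after detection reagent, with 57 uM dopamine as the EC100 control.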
D2 ag-1 = agonists of human D2 dopamine receptor (beta-arrestin) | 360,000 compounds, 0.084% hits | DiscoveRx PathHunter D2 beta-arrestin, luminescence, 90 min; 100% = 57 uM dopamine signal | P14416 | activation, % (no concentration beside the values); in the data active means activation above about 40%; inconclusive means between about 15% and that limit
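DiscoveRx PathHunter D2 beta-arrestin cells (2,100/well) attached overnight, then compound-stimulated 90 min at 37 C in HBSS/10 mM HEPES/0.1% Tween-20 buffer; beta-galactosidase complementation read by luminescence after 1 h at ambient temperature. Dopamine 57 uM final (EC100) as control.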
D2 PAM-2 = D2 dopamine receptor (human) potentiation; 340,000 compounds, 0.34% hits; potentiation, % at 10 µM; P14416; HEK293 T-REx D2, calcium flux, EC20 dopamine potentiation;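 active means potentiation over 3 SD above the plate norm, cut at about 30% in these data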; further: 0% is about no effect
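Potentiation of an EC20 dopamine calcium response measured kinetically over 180 s, after a preceding 180 s compound-only read flagging agonists. Cells: inducible Hek293 Trex D2 line, 4000/well, cultured overnight at 30 C before dye loading.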
D2 antag = D2 dopamine receptor (human) antagonism | P14416 | HEK293 TREx D2 cells, calcium flux, dopamine EC80 | inhibition, % at 10 µM | 340,000 compounds, 2% hits | AID 485344; in the data active means inhibition above about 30%; inactive means below that, where a call was filed; further: 0% is about no effect
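Tetracycline-induced HEK293 T-REx cells expressing D2 force-coupled to calcium signalling were dye-loaded, exposed to compound for 180 s, then challenged with an EC80 of dopamine; calcium flux was followed kinetically for a further 180 s.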
D2 ag-2 = D2 dopamine receptor (human) agonism; P14416; HEK293 T-REx D2 cells, calcium flux agonist mode; activation, % at 2 µM; 340,000 compounds, 0.53% hits;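 active means activation over 3 SD above normal in the single-dose calcium agonist read, cut at about 30% in these data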; further: 0% is about no effect
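HEK293 Trex D2 cells, tetracycline-induced, o/n 30 C 5% CO2; no-wash Ca dye, RT 30–90 min; 10-cycle baseline, 23 nl cpd added, kinetic Ca read 180 s; agonist hits = positive Ca response.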
* marks the source's active call; other numbers are inactive results; ? = inconclusive; / = no result shown. Only some compounds are listed: those with a hit (about 2.4% of all), similar ones and a draw of the others.

SMILES	D2 PAM-1	D2 ag-1	D2 PAM-2	D2 antag	D2 ag-2
CCOc1ccc2nc(S(=O)(=O)NC(=O)C3(C)CCN3C(=O)c3c(C)noc3C)sc2c1 (stereo not drawn)	-6	-2	/	/	/
N/C(Cc1ccc([N+](=O)[O-])cc1)=N\OC(=O)Cc1ccc(Cl)cc1	26	3	-9	10	-1
COc1ccc(C(NC(=O)CNC(C)=O)C(=O)Nc2ccc(C(C)C)cc2)cc1 (stereo not drawn)	-3	-1	-5	37*	0
CCOC(=O)C1(CCOC)CCN(Cc2nc(C(C)C)cs2)CC1	-9	1	-3	33*	-2
O=C(NC1CC1)C1CCN(C2CCN(C(=O)Cc3ccc(F)cc3)CC2)CC1	-2	1	13	34*	2
O=C1CC(=O)Nc2cc(S(=O)(=O)Nc3cccc(C(F)(F)F)c3)ccc2N1	8	2	1	30*	0
O=C(Nc1cccc(C(F)(F)F)c1)c1cc2ncc(Br)cn2n1	-5	-2	-25	53*	1
CCN1CCN(CCn2c(=S)[nH]c3ccccc3c2=O)CC1	-34	-3	-18	11	0
COC(=O)c1cc(NC(=O)CN2CCOCC2)cc(C(=O)OC)c1	5	-4	-7	-2	7
COc1cc(NC(=O)COC(=O)Cc2ccsc2)cc(OC)c1	0	1	-12	31*	1
CC1CN(CC(=O)Nc2ccc(Br)cn2)CC(C)O1 (stereo not drawn)	2	2	13	-19	2
COc1ccc(OC)c(NC(=O)Cn2ncc3c2-c2ccccc2OC3)c1	/	/	-4	/	1
COc1ccc(N2CCN(CCOc3ccc4c(C)cc(=O)oc4c3)CC2)cc1	-42	-1	-34	72*	1
Cc1cccc(NC(=O)CCCCCN2C(=O)c3ccccc3C2=O)n1	-3	0	1	35*	-1
Cc1ccc(NC(=O)c2ccc(OCc3c(C)noc3C)cc2)nc1	5	0	-4	34*	-1
COC(=O)/C(C#N)=C1/SC=C(C)N1c1ccccc1	-17	-3	34*	/	/
COc1ccc(-c2nn(-c3ccccc3)cc2C(=O)NC2CC2)cc1	-9	-1	-11	5	0
CC(C)(C)c1ccc(C(=O)O/N=C(\N)c2ccccc2)cc1	19	40*	-4	27	1
O=C1COc2cc(S(=O)(=O)CCC(=O)N3CCN(c4cccc(Cl)c4)CC3)c(Cl)cc2N1	/	/	/	/	0
C[C@H](CO)N1C[C@H](C)[C@H](CN(C)C(=O)Nc2ccccc2)OCc2cnnn2CCCC1=O	-3	-11	/	/	/
CN(C)CCNc1oc(-c2ccc(COc3ccc(Cl)cc3)o2)nc1C#N	/	/	-1	/	/
COc1ccc(Cl)cc1NC(=O)Nc1cccc([N+](=O)[O-])c1C	-57	-5	-26	66*	1
CCC1(c2ccc(F)cc2)NC(=O)N(CC(=O)c2ccc[nH]2)C1=O (stereo not drawn)	-13	-3	/	30*	1
CN(C)c1ccc(/C=C/C(=O)c2c(O)c3ccccc3oc2=O)cc1	2	4	4	-2	39*
Cc1cccc(C)c1OCc1n[nH]c(=S)n1N	-21	14	-5	43*	2
SMILES	D2 PAM-1	D2 ag-1	D2 PAM-2	D2 antag	D2 ag-2
O=C(Nc1cccc(F)c1)c1ccccc1	-8	-2	-1	-11	0
Cc1ccc(C)n1-c1ccc(C(=O)NC2CCN(Cc3ccccc3)CC2)cc1	-41	-3	-35	85*	0
O=C(CCSCCc1ccccn1)Nc1ccccc1C(F)(F)F	/	/	5	/	0
COc1cccc(OCC(=O)O)c1	3	0	40*	3	0
O=C(CCCn1cnc([N+](=O)[O-])n1)Nc1ccc(F)c(Cl)c1	-7	-1	1	2	0
CC(=O)c1c(-c2ccc(Cl)cc2Cl)noc1C	-8	-19	-11	30*	0
Cc1nc2sc(C(c3ccco3)N3CCN(C(c4ccccc4)c4ccccc4)CC3)c(O)n2n1 (stereo not drawn)	-6	-4	33*	-5	1
COC(=O)c1ccc(C)c(NC(=O)Cn2cnc3ccccc3c2=O)c1	-1	0	0	35*	1
COc1cc(/C=C2/C(=O)c3cccc([N+](=O)[O-])c3C2=O)c(Br)cc1O	-35	-1	/	/	/
CCCCNC(=O)CC(NS(=O)(=O)c1ccc(C)cc1)c1ccco1 (stereo not drawn)	1	-4	-1	-8	1
C=C1C(O)[C@@H]2O[C@]3(CC[C@H](/C=C/C(C)[C@@H]4CC(C)=CC5(O[C@H](C[C@@](C)(O)CO)CCC5O)O4)O3)CC[C@H]2O[C@@H]1C(O)CC(C)[C@H]1OC2(CCCCO2)CCC1C (stereo partly drawn)	-42	-3	/	/	/
O=C(Nc1ccccc1F)c1ccc(Cn2nc(N3CCN(c4ccccc4)CC3)ccc2=O)o1	/	/	1	/	0
Cc1ccc(/C=C/C(=O)Nc2nccs2)o1	53*	8	1	11	0
COCCN1C[C@@H](CO)O[C@@H](n2cnc3c(N4CCN(CCO)CC4)ncnc32)C1	-1	-3	/	/	/
Cc1ccc(/C=C/c2onc(C)c2S(=O)(=O)N2CCC(C(=O)NCc3ccc(C)o3)CC2)cc1	/	/	3	/	-3
CCOc1cccc2sc(Nc3nc4ccc(NC(C)=O)cc4s3)nc12	4	4	-14	31*	1
OC1CCN(Cc2ccc(OCc3ccccc3)cc2)CC1	-18	5	-8	5	-1
CN1CCN(c2ccccc2/C=C2/C(=O)Nc3ccccc32)CC1	-13	-4	-26	37*	3
O=C(Nc1ccccc1-c1nnn(CC(=O)N2CCCc3ccccc32)n1)c1ccc(Cl)cc1	-9	0	6	47*	1
O=C(NCc1ccco1)c1cccc2c1C(=O)N(C1CCCCC1)C2	-14	-5	35*	-18	0
CCCC(C)c1nnc(NC(=O)CS(=O)(=O)Cc2ccccc2)s1 (stereo not drawn)	9	2	30*	-2	0
CC(C)N(C(=O)CSc1nnc(CNc2ccc(F)cc2)o1)C(C)C	8	2	77*	-14	1
Cc1ccc(NC(=O)CS(=O)CC(=O)N(CC(=O)NC2CCCC2)c2cccc(C)c2C)cc1 (stereo not drawn)	-27	0	-22	55*	0
Cc1ccc(C(=O)O/N=C/c2c(Cl)n(C)c3ccccc23)cc1	-12	2	-1	5	-1
COc1ccc(N2CCN(CCC(N)=O)CC2)cc1	-7	4	-8	-8	0
